PubChem BioAssay (NCATS)
Several values for one entry are separate records, joined by “and”; a condition that tells them apart may be missing. Identical values can stand only once. Results filed as inconclusive are left out. More than one record can exist for a structure, and the calls need not agree. Activity calls are given as the source filed them. Unless noted, calls come from the whole dose curve; as a rule, active = well fitted curve in the direction sought with a large enough effect; inconclusive = small, poorly fitted or top-dose-only effect, or another doubt; inactive = no such curve, though single readings can be large; an effect the other way counts as inactive or inconclusive.

Experiments:
Tov-21-G = assay: Primary qHTS to identify gynecologic anti-cancer compounds using libraries of approved drugs and bioactive compounds (AID 1345084); conditions: Gynecologic cancer cell panel viability, ATPlite luminescence, 48 h; series mostly up to 57.5 µM; note: % is set by controls: 0 for no effect and ±100 for the full control effect; nearly all actives have a fitted effect of over 55% in size
How it was run: (§1)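 Cytotoxicity screen measuring ATP content by luciferase luminescence. Each compound is applied at five concentrations for 48 h at 37 C with 5% CO2.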

Tov112D = assay: as above; conditions: Gynecologic cancer cell panel viability, ATPlite luminescence, 48 h; series mostly up to 57.5 µM
How it was run: as §1

[1] = Drug repurposing screens with cells derived from glioblastoma tumor samples (AID 1345199); conditions: GBM patient neurospheres viability, ATP luminescence, 48 h; note: nearly all actives have a fitted effect of over 40% in size; note: potency is the fitted concentration of half-maximal effect; for activity, negative = cell killing: % is set by controls: 0 for no effect and ±100 for the full control effect
How it was run: (§2)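 Primary testing used CD133+ neurospheres from four GBM patients, seven concentrations, 48 h exposure and ATP-based viability; confirmation added three slower-growing patient lines.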

astro = assay: as above; conditions: viability, ATP luminescence, 48 h; series mostly up to 45.9 µM
How it was run: as §2

[2] = target: Nuclear receptor subfamily 1 group I member 2 (Rattus norvegicus) (UniProt Q9R1A7); assay: qHTS assay for small molecule activators of the rat pregnane X receptor (rPXR) signaling pathway (AID 651751; call rule not given here; note: 0% is about no effect); conditions: rPXR reporter cells, luciferase (One-Glo), 24 h
[3] = qHTS assay for small molecule activators of the human pregnane X receptor (PXR) signaling pathway (AID 720659; call rule not given here; note: 0% is about no effect)
[4] = at 45.9 µM (top of the series), tumour line B
[5] = at 45.9 µM (top of the series), tumour line D
[6] = at 46 µM (top of the series), tumour line A
[7] = at 46.1 µM (top of the series), tumour line C
[8] = at 20 µM (top of the series), tumour line C
[9] = at 21.2 µM (top of the series), tumour line B
[10] = at 21.2 µM (top of the series), tumour line D
[11] = at 21.3 µM (top of the series), tumour line A

Nuclear receptor subfamily 1 group I member 2 (Rattus norvegicus), sequence (Q9R1A7 whole entry, looked up): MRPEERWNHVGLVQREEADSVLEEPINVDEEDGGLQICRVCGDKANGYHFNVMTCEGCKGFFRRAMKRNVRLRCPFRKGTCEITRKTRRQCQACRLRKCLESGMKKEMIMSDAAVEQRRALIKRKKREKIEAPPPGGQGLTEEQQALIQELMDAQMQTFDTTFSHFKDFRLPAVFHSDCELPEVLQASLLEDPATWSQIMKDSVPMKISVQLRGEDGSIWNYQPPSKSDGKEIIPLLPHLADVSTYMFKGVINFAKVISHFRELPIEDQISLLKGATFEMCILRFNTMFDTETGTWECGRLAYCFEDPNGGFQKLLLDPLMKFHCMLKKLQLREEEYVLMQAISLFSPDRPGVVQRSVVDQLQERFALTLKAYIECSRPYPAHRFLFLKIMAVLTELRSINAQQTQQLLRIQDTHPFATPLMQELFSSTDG

COc1cc(C(=O)N2CCOCC2)cc(OC)c1OC
inactive: Potency (Tov-21-G) | Potency (Tov112D) | activity, negative = cell killing [1, 4] 8.47% and -7.54% | activity, negative = cell killing [1, 5] 3.68% and -23% | activity, negative = cell killing [1, 6] -14.2% | activity, negative = cell killing [1, 7] -7.33% and -2.64% | Potency (astro)

Nc1ccc(S(=O)(=O)NC(=O)c2ccccc2)cc1
inactive: Potency (Tov-21-G) | Potency (Tov112D) | activity, negative = cell killing [1, 8] -23.5% | activity, negative = cell killing [1, 9] -10.1% | activity, negative = cell killing [1, 10] -27.1% | activity, negative = cell killing [1, 11] -8.76% | Potency (astro)

C/C(=C(\CCOP(=O)(O)O)SC(=O)c1ccccc1)N(C=O)Cc1cnc(C)nc1N
inactive: activity change, negative = cytotoxicity (Tov-21-G) 4.62% [at 6.55 µM] | activity change, negative = cytotoxicity (Tov112D) 5.69% [at 6.55 µM] | activity, negative = cell killing [1, 8] -2.37% | activity, negative = cell killing [1, 9] 1.9% | activity, negative = cell killing [1, 10] -14.8% | activity, negative = cell killing [1, 11] -14% | Potency (astro)

C[C@H](N)[C@H](O)c1cccc(O)c1
inactive: Potency (Tov-21-G) | Potency (Tov112D) | activity, negative = cell killing [1, 8] -4.02% | activity, negative = cell killing [1, 9] -13% | activity, negative = cell killing [1, 10] -3.31% | activity, negative = cell killing [1, 11] -12.7% | Potency (astro)

Cc1ncc([N+](=O)[O-])n1CC(O)CCl (centres undefined)
inactive: Potency (Tov-21-G) | Potency (Tov112D) | activity, negative = cell killing [1, 8] -11.2% | activity, negative = cell killing [1, 9] -18% | activity, negative = cell killing [1, 10] -1.81% | activity, negative = cell killing [1, 11] -11.7% | Potency (astro)

C[C@@H]1C[C@H]2[C@@H]3C[C@H](F)C4=CC(=O)C=C[C@]4(C)[C@@]3(F)[C@@H](O)C[C@]2(C)[C@@]1(O)C(=O)CO
inactive: activity, negative = cell killing [1, 11] -20.6%

NS(=O)(=O)c1cc2c(cc1Cl)NC(CSCc1ccccc1)=NS2(=O)=O
inactive: activity, negative = cell killing [1, 11] -18.3%

CC(C)(C)C(=O)NCCCC(=O)O
inactive: Potency (Tov-21-G) | Potency (Tov112D) | activity, negative = cell killing [1, 4] -17.2% | activity, negative = cell killing [1, 5] -2.84% | activity, negative = cell killing [1, 7] -20.2% | Potency (astro)

CC(=O)c1ccc2c(c1)N(CCCN(C)C)c1ccccc1S2
inactive: Potency (Tov-21-G) | Potency (Tov112D) | activity, negative = cell killing [1, 8] -20.2% | activity, negative = cell killing [1, 9] -19.6% | Potency (astro)
active: Potency ([1]; tumour line A) 10 µM

OCC(O)CN1CCN(c2ccccc2)CC1 (centres undefined)
inactive: Potency (Tov-21-G) | Potency (Tov112D) | activity, negative = cell killing [1, 4] -18.5% | activity, negative = cell killing [1, 5] -7.12% | activity, negative = cell killing [1, 7] -25.1% | Potency (astro)

CCCCCCCCCCCCOS(=O)(=O)O
inactive: Potency (Tov-21-G) | Potency (Tov112D) | activity, negative = cell killing [1, 4] -29.7% | activity, negative = cell killing [1, 5] 0.019% | activity, negative = cell killing [1, 7] -0.178% | Potency (astro) | max response [2] 1.76% [middle of 4 runs] | outcome [3]

CC1=C(CC(=O)O)c2cc(F)ccc2/C1=C\c1ccc(S(C)=O)cc1 (centres undefined)
inactive: Potency (Tov-21-G) | Potency (Tov112D) | activity, negative = cell killing [1, 4] -9.8% | activity, negative = cell killing [1, 5] -10.1% | activity, negative = cell killing [1, 7] -18.8% | Potency (astro)

c1ccc2c(CC3=NCCN3)cccc2c1
inactive: Potency (Tov-21-G) | Potency (Tov112D) | activity, negative = cell killing [1, 5] -11.3% and -15.4% | activity, negative = cell killing [1, 7] -1.52% and -0.846% and -3.97% | Potency (astro)

O=C1O[C@H](CO)[C@@H](O)[C@H](O)[C@H]1O
inactive: Potency (Tov-21-G) | Potency (Tov112D) | activity, negative = cell killing [1, 4] -6.95% | activity, negative = cell killing [1, 5] 6.72% | activity, negative = cell killing [1, 7] 0.13% | Potency (astro)

Oc1cccc(O)c1
inactive: Potency (Tov-21-G) | Potency (Tov112D) | activity, negative = cell killing [1, 4] -16.6% | activity, negative = cell killing [1, 5] -5.28% | activity, negative = cell killing [1, 7] 27.8% | Potency (astro) | max response [2] 4.18% | outcome [3]

O=C(O)[C@H](O)c1ccccc1
inactive: Potency (Tov-21-G) | Potency (Tov112D) | activity, negative = cell killing [1, 4] -2.7% | activity, negative = cell killing [1, 5] 3.57% | activity, negative = cell killing [1, 7] 1.65% | Potency (astro)

NCCNCCNCCN
inactive: Potency (Tov-21-G) | Potency (Tov112D) | activity, negative = cell killing [1, 4] -6% | activity, negative = cell killing [1, 5] -28.2% | activity, negative = cell killing [1, 7] -8.15% | Potency (astro) | max response [2] 9.63% | outcome [3]

CCOC(=O)[C@H](CCc1ccccc1)N[C@@H](C)C(=O)N1C(=O)N(C)C[C@H]1C(=O)O
inactive: Potency (Tov-21-G) | Potency (Tov112D) | activity, negative = cell killing [1, 4] -4.44% | activity, negative = cell killing [1, 5] -4.75% | activity, negative = cell killing [1, 6] -37.7% | Potency (astro)

NCCNCCNCCNCCN
inactive: activity change, negative = cytotoxicity (Tov-21-G) -0.438% [at 11.6 µM] | activity change, negative = cytotoxicity (Tov112D) 0.19% [at 11.6 µM] | activity, negative = cell killing [1, 4] -23.1% | activity, negative = cell killing [1, 5] -12.1% | activity, negative = cell killing [1, 7] 1.79% | Potency (astro) | max response [2] -1.57% and 1.12% | outcome [3]

CCCCN(CCCC)CCCOC(=O)c1ccc(N)cc1
inactive: Potency (Tov-21-G) | Potency (Tov112D) | activity, negative = cell killing [1, 8] -6.46% | activity, negative = cell killing [1, 9] 6.6% | activity, negative = cell killing [1, 10] -16% | Potency (astro)

CCOC(=O)c1ccc(O)cc1
inactive: Potency (Tov-21-G) | Potency (Tov112D) | activity, negative = cell killing [1, 4] -7.74% | activity, negative = cell killing [1, 5] 6.74% | activity, negative = cell killing [1, 7] -0.513% | Potency (astro) | max response [2] 1.86% | outcome [3]

CCN(CC)CCNC(C(=O)OCCC(C)C)c1ccccc1 (centres undefined)
active: Potency ([1]; tumour line A) 25.1 µM
inactive: Potency (Tov-21-G) | Potency (Tov112D) | activity, negative = cell killing [1, 4] -12.5% | activity, negative = cell killing [1, 7] 6.2% | Potency (astro)

O=S(=O)(O)NC1CCCCC1
inactive: Potency (Tov-21-G) | Potency (Tov112D) | activity, negative = cell killing [1, 4] -10.5% | activity, negative = cell killing [1, 5] -5.78% | activity, negative = cell killing [1, 6] -19.1% | Potency (astro) | max response [2] 1.16% | outcome [3]
